The nature of experiment [1]: p53 stabilisation in HPV-positive human cells, imaging, p53-positive nuclei imaging, 24 h, 48 h (AID 1508601). To be noted: 24/48 h.
Experiment [2] concerns the target Cellular tumor antigen p53 (Homo sapiens) (UniProt P04637). Described as above. To be noted: 24/48 h, stronger effect = higher value.
The mark [3] stands for this setting: measured here: cell number at 24 h, Library stock concentration: 10 mM.
Setting [4] is: measured here: cell number at 48 h, Library stock concentration: 10 mM.
Where [5] appears, read: Library stock concentration: 10 mM.
Setting [6] is: measured here: p53 positive nuclei at 24 h, Library stock concentration: 10 mM.
The mark [7] stands for this setting: measured here: cell number at 24 h, concentration not given here.
Where [8] appears, read: measured here: cell number at 48 h, concentration not given here.
Setting [9] is: measured here: p53 positive nuclei at 24 h, concentration not given here.
Setting [10] is: measured here: cell number at 24 h, Library stock concentration: 80 uM.
Where [11] appears, read: measured here: cell number at 24 h, Library stock concentration: 400 uM.
Where [12] appears, read: measured here: cell number at 24 h, Library stock concentration: 2 mM.
[13] abbreviates: measured here: cell number at 48 h, Library stock concentration: 80 uM.
Setting [14] is: measured here: cell number at 48 h, Library stock concentration: 400 uM.
[15] abbreviates: measured here: cell number at 48 h, Library stock concentration: 2 mM.
Setting [16] is: Library stock concentration: 80 uM.
Where [17] appears, read: Library stock concentration: 400 uM.
Where [18] appears, read: Library stock concentration: 2 mM.
[19] abbreviates: measured here: p53 positive nuclei at 24 h, Library stock concentration: 80 uM.
Where [20] appears, read: measured here: p53 positive nuclei at 24 h, Library stock concentration: 400 uM.
The mark [21] stands for this setting: measured here: p53 positive nuclei at 24 h, Library stock concentration: 2 mM.

This note sets out measurements from PubChem BioAssay AID1508601 (ICCB-Longwood Screening Facility, Harvard Medical School, 2020).

The campaign covered roughly 5,700 compounds. About 85 (1%) were called active. No stated cut-off is given here; in the data, active means p53-positive nuclei above about 36% (passing the limit was not always enough); inactive means the rest. The sample as a whole holds a higher share of actives than the screen did.

Sequence of Cellular tumor antigen p53 (Homo sapiens) (P04637 whole entry, looked up): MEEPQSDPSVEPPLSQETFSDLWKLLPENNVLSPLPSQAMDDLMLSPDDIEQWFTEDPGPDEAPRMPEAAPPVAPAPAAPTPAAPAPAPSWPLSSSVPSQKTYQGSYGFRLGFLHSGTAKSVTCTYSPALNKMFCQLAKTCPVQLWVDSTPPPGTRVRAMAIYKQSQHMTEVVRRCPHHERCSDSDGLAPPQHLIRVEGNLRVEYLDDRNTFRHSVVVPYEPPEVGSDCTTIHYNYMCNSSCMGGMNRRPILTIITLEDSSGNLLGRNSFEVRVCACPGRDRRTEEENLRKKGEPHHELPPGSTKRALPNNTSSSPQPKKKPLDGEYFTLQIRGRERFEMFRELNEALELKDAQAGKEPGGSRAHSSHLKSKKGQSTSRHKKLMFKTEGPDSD

As for `CC(=O)NC(CSC(=S)NSc1ccc(SNC(=S)SCC(NC(C)=O)C(=O)O)cc1)C(=O)O` (stereo not given), the nuclei count, normalised in experiment [1] (measured here: cell number at 24 h, Library stock concentration: 500 nM) amounted to 115%; in experiment [1] (measured here: cell number at 24 h, Library stock concentration: 1.5 uM) it was 108%; in experiment [1] (measured here: cell number at 24 h, Library stock concentration: 4.6 uM), 110%; in experiment [1] (measured here: cell number at 24 h, Library stock concentration: 13.7 uM), 114%; in experiment [1] (measured here: cell number at 24 h, Library stock concentration: 41 uM) it was 121%; in experiment [1] (measured here: cell number at 24 h, Library stock concentration: 123 uM) it was 119%. The nuclei count, normalised in experiment [1] (measured here: cell number at 24 h, Library stock concentration: 370 uM) was determined as 107%; in experiment [1] (measured here: cell number at 24 h, Library stock concentration: 1.111 mM), 105%; in experiment [1] (measured here: cell number at 24 h, Library stock concentration: 3.333 mM) it was 89.8%; in experiment [1] (setting [3]) it was 64.7%; in experiment [1] (measured here: cell number at 48 h, Library stock concentration: 500 nM), 111%; in experiment [1] (measured here: cell number at 48 h, Library stock concentration: 1.5 uM) it was 111%. The nuclei count, normalised turned out to be 109% in experiment [1] (measured here: cell number at 48 h, Library stock concentration: 4.6 uM); 109% in experiment [1] (measured here: cell number at 48 h, Library stock concentration: 13.7 uM); 108% in experiment [1] (measured here: cell number at 48 h, Library stock concentration: 41 uM); 108% in experiment [1] (measured here: cell number at 48 h, Library stock concentration: 123 uM); 106% in experiment [1] (measured here: cell number at 48 h, Library stock concentration: 370 uM); 105% in experiment [1] (measured here: cell number at 48 h, Library stock concentration: 1.111 mM). Besides, the nuclei count, normalised in experiment [1] (measured here: cell number at 48 h, Library stock concentration: 3.333 mM) came out at 95.8%; in experiment [1] (setting [4]), 68.4%. Moreover, the p53-positive nuclei, normalised is -0.0484% (inactive) in experiment [2] (Library stock concentration: 500 nM); -0.0573% (inactive) in experiment [2] (Library stock concentration: 1.5 uM); 0.0306% (inactive) in experiment [2] (Library stock concentration: 4.6 uM); -0.0501% (inactive) in experiment [2] (Library stock concentration: 13.7 uM); -0.00296% (inactive) in experiment [2] (Library stock concentration: 41 uM); -0.123% (inactive) in experiment [2] (Library stock concentration: 123 uM). In addition, the p53-positive nuclei, normalised was -0.0406% (inactive) in experiment [2] (Library stock concentration: 370 uM); 0.162% (inactive) in experiment [2] (Library stock concentration: 1.111 mM); -0.108% (inactive) in experiment [2] (Library stock concentration: 3.333 mM); 6.19% (inactive) in experiment [2] (setting [5]); -0.173% in experiment [2] (measured here: p53 positive nuclei at 24 h, Library stock concentration: 500 nM); -0.118% in experiment [2] (measured here: p53 positive nuclei at 24 h, Library stock concentration: 1.5 uM). The p53-positive nuclei, normalised is -0.113% in experiment [2] (measured here: p53 positive nuclei at 24 h, Library stock concentration: 4.6 uM); -0.173% in experiment [2] (measured here: p53 positive nuclei at 24 h, Library stock concentration: 13.7 uM); -0.0102% in experiment [2] (measured here: p53 positive nuclei at 24 h, Library stock concentration: 41 uM); -0.173% in experiment [2] (measured here: p53 positive nuclei at 24 h, Library stock concentration: 123 uM); -0.0536% in experiment [2] (measured here: p53 positive nuclei at 24 h, Library stock concentration: 370 uM); 0.0142% in experiment [2] (measured here: p53 positive nuclei at 24 h, Library stock concentration: 1.111 mM). In addition, the p53-positive nuclei, normalised was -0.0287% in experiment [2] (measured here: p53 positive nuclei at 24 h, Library stock concentration: 3.333 mM) and 16% in experiment [2] (setting [6]).
In the case of `COc1cccc2ccc(-c3ccc(C(=O)N(C)C)cc3)nc12`, the nuclei count, normalised was 97.5% in experiment [1] (setting [7]) and 101% in experiment [1] (setting [8]). Moreover, the p53-positive nuclei, normalised in experiment [2] (concentration not given here) was 0.00257% (inactive); in experiment [2] (setting [9]), 0.1%.
The corresponding values for `c1ccc(C(OC2CCN(CCCc3nn[nH]n3)CC2)c2ccccc2)cc1` are 101%, 102%, 0.0542% (inactive) and 0.308%.
On to `COc1ccc(-c2ccc3ncc4c(c3c2)n(-c2ccc(N3CCNCC3)c(C(F)(F)F)c2)c(=O)n4C)cn1`, for which the nuclei count, normalised stood at 74.5% in experiment [1] (setting [10]); 49.8% in experiment [1] (setting [11]); 37.4% in experiment [1] (setting [12]); 46.3% in experiment [1] (measured here: cell number at 24 h, Library stock concentration: 3.33 mM); 49.1% in experiment [1] (setting [3]); 70.7% in experiment [1] (setting [13]). Besides, the nuclei count, normalised came to 39.8% in experiment [1] (setting [14]); 21% in experiment [1] (setting [15]); 37.9% in experiment [1] (measured here: cell number at 48 h, Library stock concentration: 3.33 mM); 37.2% in experiment [1] (setting [4]). The p53-positive nuclei, normalised in experiment [2] (setting [16]) was 0.085% (inactive); in experiment [2] (setting [17]), 22.1% (inactive); in experiment [2] (setting [18]), 53.3% (active); in experiment [2] (Library stock concentration: 3.33 mM), 2.2% (inactive); in experiment [2] (setting [5]), -0.138% (inactive); in experiment [2] (setting [19]) it was 0.126%. Moreover, the p53-positive nuclei, normalised in experiment [2] (setting [20]) was 1.06%; in experiment [2] (setting [21]) it was 14.2%; in experiment [2] (measured here: p53 positive nuclei at 24 h, Library stock concentration: 3.33 mM), 3.51%; in experiment [2] (setting [6]), -0.0446%.
For `COc1cc(OC)cc(-c2ccc3ncc4ccc(=O)n(-c5ccc(N6CCNCC6)c(C(F)(F)F)c5)c4c3c2)c1`, the nuclei count, normalised in experiment [1] (setting [10]) was determined as 106%; in experiment [1] (setting [11]) it was 104%; in experiment [1] (setting [12]), 101%; in experiment [1] (setting [3]), 45.6%; in experiment [1] (setting [13]), 111%; in experiment [1] (setting [14]), 107%. Moreover, the nuclei count, normalised was 103% in experiment [1] (setting [15]) and 30.1% in experiment [1] (setting [4]). Besides, the p53-positive nuclei, normalised was 0.103% (inactive) in experiment [2] (setting [16]); 0.257% (inactive) in experiment [2] (setting [17]); -0.11% (inactive) in experiment [2] (setting [18]); 10.5% (inactive) in experiment [2] (setting [5]); -0.0535% in experiment [2] (setting [19]); 0.233% in experiment [2] (setting [20]). Further, the p53-positive nuclei, normalised in experiment [2] (setting [21]) is 0.0288%; in experiment [2] (setting [6]), 11.7%.
For `CCC(=O)N1CCN(c2ccc(-n3c(=O)ccc4cnc5ccc(-c6cnc7ccccc7c6)cc5c43)cc2C(F)(F)F)CC1`, the nuclei count, normalised was found to be 68.5% in experiment [1] (setting [10]); 59.7% in experiment [1] (setting [11]); 55.8% in experiment [1] (setting [12]); 43.7% in experiment [1] (setting [3]); 64.8% in experiment [1] (setting [13]); 49% in experiment [1] (setting [14]). The results for the nuclei count, normalised in experiment [1] (setting [15]) and in experiment [1] (setting [4]) were 36.2% and 21.9%, respectively. Moreover, the p53-positive nuclei, normalised was -0.0521% (inactive) in experiment [2] (setting [16]); -0.0367% (inactive) in experiment [2] (setting [17]); 0.993% (inactive) in experiment [2] (setting [18]); 11.8% (inactive) in experiment [2] (setting [5]); 0.45% in experiment [2] (setting [19]); 0.126% in experiment [2] (setting [20]). The p53-positive nuclei, normalised is 0.287% in experiment [2] (setting [21]) and 0.768% in experiment [2] (setting [6]).
